# TDP1 cell noCPT – qHTS for Inhibitors of human tyrosyl-DNA phosphodiesterase 1 (TDP1): qHTS in cells in absence of CPT; DT40 Tdp1-/- hTDP1 cells, no CPT, ATP luminescence, 48 h; Potency, µM (top dose mostly 46.2 µM), most hits filed as inhibitors; actives 15% (n = 420,000); also: nearly all actives have a fitted effect of over 55% in size
#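 Seeded 400 DT40-hTDP1 cells/well (vehicle DMSO, no 20 nM CPT); pinned compounds; ≥48 hr at 37 °C; CellTiter-Glo luminescence as viability measure.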
# HT1080 IDH1KD tx – qHTS for induction of synthetic lethality in tumor cells producing 2HG: qHTS for the HT-1080-IDH1KD cell line; HT-1080 IDH1 knockdown viability, ATP luminescence, 48 h; Potency, µM (titrated, usually from 46.1 µM), hits mostly cytotoxic; actives 2% (n = 360,000)
#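 Cytotoxicity counter-line: IDH1KD HT-1080, 48 h, CellTiter-Glo. Curves classed by r2, magnitude and activity.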
# HT1080NT lethal – qHTS for induction of synthetic lethality in tumor cells producing 2HG: qHTS for the HT-1080-NT fibrosarcoma cell line; HT-1080-NT fibrosarcoma viability, CellTiter-Glo ATP luminescence, 48 h; Potency, µM (top dose mostly 46.1 µM), usual class: cytotoxic; actives 1.6% (n = 360,000);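 also: NT is the 2HG producing partner of a matched IDH1 knockdown line; nearly all actives have a fitted effect of over 55% in size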
#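 Viability of the 2HG-overproducing fibrosarcoma line after 48 hours of compound exposure at 37 degrees C was determined by luminescence with CellTiter-Glo, and concentration-effect curves were then fitted and categorized.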
# IL-1B inflam inh – qHTS for Inhibitors of Inflammasome Signaling: IL-1-beta AlphaLISA Primary Screen | actives 4.7% (n = 360,000) | activity change, % at 57.5 µM | THP-1 LPS/ATP IL-1B secretion, AlphaLISA, 16 h; active compounds read low | AID 743279, 2014; in the data active = activity change below about -50%; inconclusive = mostly about -30% to -49%
#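 THP-1 cells pretreated 1 hr with compounds (up to 57.5 uM final), then stimulated with LPS (250 ng/mL final) plus ATP (1.25 mM final); secreted IL-1B measured by AlphaLISA after 16 hr, decreased signal indicating inhibition.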
# TDP1 cell CPT – qHTS for Inhibitors of human tyrosyl-DNA phosphodiesterase 1 (TDP1): qHTS in cells in presence of CPT; chicken DT40 Tdp1-/-;hTDP1 cells + 20 nM CPT, ATP luminescence, 48 h; Potency, µM (series often up to 46.2 µM), hits mostly inhibitors; actives 12% (n = 420,000); AID 686979, 2013; also: nearly all actives have a fitted effect of over 55% in size
#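 Cell growth measured by CellTiter-Glo luminescence after a minimum 48 h, 37 C compound exposure with 20 nM CPT in Tdp1-knockout DT40 cells stably expressing hTDP1, seeded 400/well; qHTS titration format.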
# Numbers stand for hits; i = inactive; ? = inconclusive; nt = not tested or not shown. The list is not random: actives were taken first. Their share in the collection is about 19%. Unless noted, calls follow the shape of the dose curve; as a rule, active = well fitted curve in the direction sought with a large enough effect; inconclusive = small, poorly fitted or top-dose-only effect, or another doubt; inactive = no such curve, though single readings can be large; an effect the other way counts as inactive or inconclusive.
SMILES,TDP1 cell noCPT,HT1080 IDH1KD tx,HT1080NT lethal,IL-1B inflam inh,TDP1 cell CPT
CCOc1ccc(Cn2c(CNS(=O)(=O)c3c(C)cc(C)cc3C)nc3cccnc32)cc1,18µM,nt,nt,nt,?
COCCNCCCCSc1ccc(Cl)cc1,18µM,i,i,i,15µM
COc1ccc(-c2nn(CCC(=O)O)cc2/C=N/NC(N)=S)cc1,i,i,i,i,i
COCCNC(=O)Cn1c(=O)n(CCCCCC(=O)NCc2ccccc2Cl)c(=O)c2sccc21,i,nt,nt,nt,?
CC(C)(C)C(=O)Nc1ccc(S(=O)(=O)Nc2ccccn2)cc1,?,i,i,i,i
Brc1ccc2nc(-c3ccco3)c(CC3CCCCC3)n2c1,?,?,i,i,?
COCCC(=O)Nc1ccc2c(c1)CN(C(=O)CCSC)CC2,i,i,i,i,i
COc1ccc(N2CCCn3c2nc2c3c(=O)n(Cc3ccc(C)cc3)c(=O)n2C)c(OC)c1,?,i,i,i,?
Cc1cc(NC(=O)CSc2nc3c(C)cccc3cc2C#N)no1,15µM,?,i,i,?
COc1cc(S(=O)(=O)NCc2ccncc2)ccc1Br,9.2µM,i,?,i,8.2µM
Cc1ccc(C2(c3ccccc3)NC(=O)N(CC(=O)NC3CCCCC3)C2=O)cc1C (configuration not stated),18µM,i,i,i,?
Fc1ccc(-c2n[nH]c(=S)n2/N=C/c2c[nH]c3ccccc23)cc1,6.5µM,i,i,i,7.3µM
C[C@H]1CNC(=O)C(=O)N1C[C@H](Cc1ccc(O)cc1)NC(=O)CC12CC3CC(CC(C3)C1)C2,i,i,i,i,i
CCn1cc(S(=O)(=O)c2ccc(Cl)cc2)c(=O)c2cc(F)c(N3CCOCC3)cc21,16µM,nt,nt,nt,26µM
COc1ccc(Cn2c(C3CC3)nc3ccc(NC(=O)c4cccnc4)cc3c2=O)cc1,10µM,10µM,10µM,-70,7.3µM
COC(=O)c1cc(NC(=O)c2cccc([N+](=O)[O-])c2C)ccc1Cl,16µM,i,?,i,i
Cc1ccccc1OC(=O)CSc1nnc(-c2ccc(F)cc2)o1,i,nt,nt,nt,i
O=C(Nc1ccc(C(F)(F)F)cc1)C1CCCCN1S(=O)(=O)c1ccccc1 (configuration not stated),29µM,i,i,i,9.2µM
Cc1ccc(S(=O)(=O)Nc2c(C)cc([N+](=O)[O-])cc2C)cc1,?,i,i,i,i
O=C(NC(=S)Nc1ccc(N2CCOCC2)cc1)c1ccc2c(c1)OCCO2,23µM,i,i,i,?
COc1ccc(CCC(=O)NCc2ccccc2Cl)cc1OC,i,i,i,i,i
CCOc1ccccc1N(C(=O)CNC(=O)c1ccco1)C(C(=O)NC1CCCC1)c1ccncc1 (configuration not stated),i,i,i,i,i
COCCNC(=O)c1[nH]c(C(F)(F)F)nc1-c1ccccc1,i,i,i,i,i
COc1ccc(NC(=O)CN(C)C(=O)c2cc(-c3ccc(OC)cc3)nc3ccccc23)cc1,?,i,i,?,?
N#C/C(=N\Nc1ccc(S(=O)(=O)N2CCc3ccccc32)cc1)C(N)=S,12µM,9.2µM,10µM,i,i
CCOC(=O)CSc1c(-c2cccs2)[nH]c2ccccc12,i,?,18µM,i,i
